Compound activity (PubChem BioAssay)
HTT ATP protect = qHTS Multiplex Assay to Identify Dual Action Probes in a Cell Model of Huntington: Cytoprotection (ATP); 230,000 compounds, 0.14% hits; Potency, µM (doses to about 56.4 µM), most hits filed as activators; PC12 HTT-Q103 induced, cytoprotection, ATP luminescence, 40 h; further: nearly all actives have a fitted effect of over 45% in size
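Stable PC12 Q103-GFP cells in serum-supplemented, phenol red-free DMEM; induction by tebufenozide at 100 nM final; compound dose series; cell viability quantified luminescently from ATP.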
HTT aggregate = qHTS Multiplex Assay to Identify Dual Action Probes in a Cell Model of Huntington: Aggregate Formation (GFP); PC12 HttQ103-GFP aggregates, Acumen cytometry, 40 h; Potency, µM (top dose mostly 46.1 µM), actives largely listed as inhibitors; 220,000 compounds, 1.1% hits; AID 1688, 2009; further: nearly all actives have a fitted effect of over 60% in size
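PC12/HTTQ103-GFP, ecdysone-inducible; teb 100 nM; cpd qHTS titration; GFP aggregates read on laser cytometer, Ex 488/Em 500-530 nm.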
HepG2 tox = qHTS for Inhibitors of TGF-b: Cytotox Counterscreen | 410,000 compounds, 0.76% hits | Potency, µM (doses to about 46.1 µM), usual class: cytotoxic | HepG2 CAGA-GFP viability, ATP luminescence, 18 h
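HepG2 CAGA-GFP cells (1000/well, DMEM with 1% FBS) received compound, then TGF-beta at 500 pg/mL final, and were incubated 18 hours at 37 degrees C. Viability was read by CellTiter-Glo luminescence. Media-only wells were set as complete cell-killing and DMSO as no toxicity.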
ATXN2 expr inh = Primary qHTS for Inhibitors of ATXN expression; HEK-293 ATXN2-luciferase reporter, luminescence, 24 h; Potency, µM (highest dose often 57 µM), usual class: inhibitors; 360,000 compounds, 0.72% hits; AID 1745845, 2022; further: nearly all actives have a fitted effect of over 55% in size
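ATXN2-luciferase reporter cells (luciferase flanked by upstream and downstream ATXN2 gene portions) were treated 24 h at 37 °C with compounds at up to 57 uM. SteadyGlo luminescence gave expression; GF-AFC fluorescence gave viability.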
ATXN viability = Viability Counterscreen for Primary qHTS for Inhibitors of ATXN expression. S2 cells (HEK-293 line with an ATXN2-luciferase reporter) viability, CellTiter-Fluor protease fluorescence, 24 h. Potency, µM (series often up to 56.7 µM), actives largely listed as cytotoxic. 400,000 compounds, 0.49% hits. AID 651635, 2014; further: nearly all actives have a fitted effect of over 40% in size
TGFb SMAD3 inh = qHTS for Inhibitors of TGF-b | Potency, µM (highest dose often 46.1 µM), most hits filed as inhibitors | 410,000 compounds, 1.2% hits | HepG2 CAGA-GFP TGF-b/SMAD3 reporter, GFP fluorescence, 18 h; TGF-beta stimulated, 500 pg/mL final; further: nearly all actives have a fitted effect of over 65% in size
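Smad-responsive CAGA-GFP expression was quantified in HEPG2 cells exposed to compounds and 500 pg/mL final TGF-beta for 18 h at 37 degrees C; unstimulated wells defined full inhibition.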
Hits are given with their value; i = inactive; ? = inconclusive; nt = no result shown; [ ] = another dose, or the depositor's remark. An excerpt weighted towards active compounds, which were near 2.8% of everything screened. The call rests on the fitted dose curve; in most records, active means well fitted curve in the direction sought with a large enough effect; inconclusive means small, poorly fitted or top-dose-only effect, or another doubt; inactive means no such curve, though single readings can be large; an effect the other way counts as inactive or inconclusive.

SMILES	HTT ATP protect	HTT aggregate	HepG2 tox	ATXN2 expr inh	ATXN viability	TGFb SMAD3 inh
O=C(NCC1Cc2cccc(-c3ccccn3)c2O1)c1cnn2cccnc12 (stereo not drawn)	nt	nt	nt	nt	i	nt
COc1ccc(/C=C/C(=O)CCC(=O)O)cc1	i	i	i	i	i	i
CN(C)c1ccc(C=c2c3cc([N+](=O)[O-])ccc3n3c2cc(-c2ccccc2)[n+]3C)cc1	nt	nt	i	28µM	nt	?
O=C(CC1(O)C(=O)Nc2cc(Cl)cc(Cl)c21)c1ccncc1 (stereo not drawn)	i[10 µM]	i	i	?	25.1µM	?
O=C1CCC[C@@H]2C[C@@]3(C[C@@H]4CCN1[C@H]24)Nc1cc(Cl)c(Cl)cc1NC3=NCc1ccccc1	nt	nt	i	i	nt	11µM
C=CCNc1nc(NCC=C)nc(N2CCN(C(c3ccc(F)cc3)c3ccc(F)cc3)CC2)n1	nt	nt	nt	i	i	nt
Cc1ccc2c(c1)nnn2C1CCN(S(=O)(=O)c2ccc(C(=O)N3C(C)CCCC3C)cc2)CC1 (stereo not drawn)	i	13µM	i	?	?	?
Cc1ncc2c(c1CNC(=O)c1ccc3c(c1)OCO3)CCN(C(=O)c1cccc(-n3cccn3)c1)C2	nt	nt	nt	nt	i	nt
COC(=O)CNC(c1ccccc1)c1cc(Br)ccc1NC(=O)CCN1CCOCC1 (stereo not drawn)	i[1.9 µM]	i	22µM	nt	?	18µM
COC(=O)C1CCCCN1Cc1ccc2c(c1)CN(C1CCSCC1)CCO2 (stereo not drawn)	nt	nt	nt	nt	i	nt
CC(C)(C)OC(=O)NC(Cc1ccccc1)C(O)c1ccco1 (stereo not drawn)	nt	nt	i	nt	nt	?
COC(=O)/C=C1\S/C(=N/NC(=O)c2ccccc2)NC1=O	i	i	i	i	i	i
CCOc1ccc(-n2c(SCc3ccc([N+](=O)[O-])cc3)nnc2-c2ccccc2)cc1	i[10 µM]	20µM	i	?	i	i
CCN1C(=O)CC(N2CCN(c3ccc(C(=O)c4ccccc4)cc3)CC2)C1=O (stereo not drawn)	i	11µM	i	i	i	i
CCCCCc1c2c(cc(O)c1C(=O)O)OC(=O)c1c(cc(OC)cc1C(=O)CCCC)O2	i[10 µM]	i[9.22 µM]	i	?	nt	20µM
CC(C)CC(=O)/C=C/n1c(=S)oc2ccccc21	i[10 µM]	?	i	?	nt	i
CCNC(=O)[C@@H]1CCCN1C(=O)[C@H](CCCN=C(N)N)NC(=O)[C@H](CC(C)C)NC(=O)[C@@H](Cc1c[nH]c2ccccc12)NC(=O)[C@H](Cc1ccc(O)cc1)NC(=O)[C@H](CO)NC(=O)[C@H](Cc1c[nH]c2ccccc12)NC(=O)[C@H](Cc1cnc[nH]1)NC(=O)[C@@H]1CCC(=O)N1	i	7.94µM	nt	nt	nt	nt
Oc1ccc(Cl)cc1C1C=C(c2ccc3c(c2)OCO3)NC(c2ccc(C(F)(F)F)cc2)N1 (stereo not drawn)	nt	nt	i	nt	nt	16µM
COc1ccccc1C1CN(Cc2cccc(O)c2)Cc2ccccc2O1 (stereo not drawn)	nt	nt	nt	nt	i	nt
CCOC(=O)CSc1cccc2cccnc12	i[0.074 µM]	?	8.9µM	20µM	?	?
COc1ccc(Nc2oc(COc3ccc(Cl)cc3)nc2C#N)cc1	i	?	i	14µM	?	i
Cc1sc2nc3c4ccccc4c(NCc4ccco4)nn3c(=O)c2c1C	i[1.9 µM]	i	i	i	i	i
O=C(c1ccccc1)N1CCN(c2ncnc3sc4c(c23)CCC4)CC1	i[10 µM]	35µM	i	i	i	i
CC(C)C[C@H](NC(=O)c1nc[nH]c1C(=O)NCC(=O)OCc1ccccc1)C(=O)OCc1ccccc1	nt	nt	i	i	i	?
Cc1ccc2[nH]c3c(N4CCOCC4)ncnc3c2c1	i	?	i	i	i	i
CCSc1oc(-c2cccs2)nc1S(=O)(=O)c1ccccc1	i[10 µM]	12.6µM	i	i	i	i
O=C(CCCN1C(=O)/C(=C\c2cccc(Br)c2)SC1=S)Nc1cccnc1	?	?	i	?	?	11µM
O=C1C=C[C@@H](O)[C@H]2[C@@H]3C(=O)N(C[C@@H]4CCCO4)C(=O)[C@@H]3CC[C@H]12	i[10 µM]	nt	nt	nt	nt	nt
COc1ccc(-c2cn[nH]c2-c2ccc(OCc3ccccc3)cc2O)cc1	i[10 µM]	i[9.22 µM]	i	i	i	?
